CYP2C19 inhib – blocks human cytochrome P450 2C19; inhibition, % at 5 µM; AID 778; P33261; CYP2C19 Supersomes, luciferin-H EGE luminescence, 30 min; 96,000 tested, 21% active;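 active = CYP2C19 inhibition above a set limit at 5 µM in the primary screen, cut at about 50% in these data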;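 also: plate controls were negative control wells for no effect and 2.5 mM tranylcypromine positive control for full effect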
CYP2C9 act – CYP2C9 (human) activation | recombinant CYP2C9, luciferin-H conversion, luminescence; active compounds read high; factor 1 = untreated enzyme, 0 = blocked | activation factor at 5 µM | 96,000 tested, 1.4% active | AID 1024;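 active = activation factor of 2 or more for CYP2C9 at a 5 µM dose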;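 also: 0 = sulfaphenazole-blocked wells and 1 = vehicle-only wells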
Target sequence (P11712 whole entry, looked up): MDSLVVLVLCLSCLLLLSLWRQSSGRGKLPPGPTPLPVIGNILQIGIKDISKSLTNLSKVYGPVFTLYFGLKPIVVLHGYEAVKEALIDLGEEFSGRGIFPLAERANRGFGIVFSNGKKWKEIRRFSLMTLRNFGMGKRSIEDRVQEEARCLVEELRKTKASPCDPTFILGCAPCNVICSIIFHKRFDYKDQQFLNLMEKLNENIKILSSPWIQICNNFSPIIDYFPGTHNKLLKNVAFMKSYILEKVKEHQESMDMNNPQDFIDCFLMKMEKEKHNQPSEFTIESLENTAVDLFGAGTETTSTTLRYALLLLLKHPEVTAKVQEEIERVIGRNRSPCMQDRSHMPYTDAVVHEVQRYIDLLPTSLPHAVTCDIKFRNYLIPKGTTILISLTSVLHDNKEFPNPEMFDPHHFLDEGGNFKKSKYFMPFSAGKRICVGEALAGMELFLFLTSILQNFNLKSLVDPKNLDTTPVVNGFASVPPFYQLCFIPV
PLAP act – activators of human placental alkaline phosphatase; P05187; purified PLAP enzyme, luminescent substrate read-out; active compounds read high; activation fold at 20 µM; 96,000 tested, 1.2% active; in the data active = activation fold above about 2
CYP2C19 act – increases human CYP2C19 enzyme activity; P33261; recombinant CYP2C19, luciferin-H EGE luminescence; active compounds read high; 0 = fully inhibited enzyme, 1 = untreated enzyme; activation factor at 5 µM; 96,000 tested, under 10 active; AID 1025;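 active = activation factor of at least 2 at 5 µM in the primary screen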;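 also: 0 = wells with 2.5 mM tranylcypromine and 1 = vehicle-only wells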
CYP2C9 inhib – blocks human cytochrome P450 2C9; P11712; CYP2C9 Supersomes, luciferin-H conversion, luminescence; inhibition, % at 5 µM; 96,000 tested, 20% active; AID 777;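 active = blocking of liver enzyme CYP2C9 beyond about 50% at 5 µM, limit read from the data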
* marks the source's active call; other numbers are inactive results. Hits are enriched below; roughly 31% of the tested compounds scored in any of these assays.

SMILES | CYP2C19 inhib | CYP2C9 act | PLAP act | CYP2C19 act | CYP2C9 inhib
FC(F)(F)c1nnc(-c2ccccc2)nc1Oc1ccc(Cl)cc1Cl | 60.9* | 0.7 | 0.9 | 0.4 | 33.4
CC12CCC(C(=O)NCc3ccc4c(c3)OCO4)(OC1=O)C2(C)C (stereo not given) | 55.9* | 0.8 | 0.9 | 0.4 | 17.8
CC(=O)Nc1cc(C(=O)OC(C(=O)c2ccccc2)c2ccccc2)ccc1C (stereo not given) | 59.1* | 0.4 | 1.5 | 0.4 | 60.1*
Cc1ccc(Cl)cc1N1CCN(C(=O)C2(S(=O)(=O)c3ccc(Cl)cc3)CC2)CC1 | 83.9* | 0.1 | 1.6 | 0.2 | 88.9*
CCOC(=O)CC1C(=O)NCCN1C(=O)c1c(F)cccc1F (stereo not given) | 0.6 | 0.9 | 1.1 | 1 | 12.0
CCOc1ccc(-c2cnc3n2CCC3)cc1 | -2.3 | 0.9 | 0.9 | 1 | 7.7
Nc1nnc(CSCc2ccc(F)cc2)s1 | 47.5 | 1 | 0.9 | 0.5 | -0.9
Cc1ccc(-c2nnc(N3CCN(C(=O)c4ccco4)CC3)c3ccccc23)cc1 | 68.3* | 0.2 | 1.6 | 0.3 | 75.9*
CCOC(=O)/C(C#N)=C1/SC(CC)C(=O)N1c1ccc(Br)cc1 (stereo not given) | 78.4* | 0.6 | 1.1 | 0.2 | 40.8
Cc1ccc(-c2ccc(CCC(=O)O)n2Cc2ccco2)cc1 | 31.9 | 0.4 | 1.6 | 0.7 | 56.7*
Brc1ccc(-c2cnc3n2CCCC3)cc1 | 50.4* | 1 | 1.3 | 0.5 | -1.6
O=C1CC(C(=O)Nc2ncccn2)C(c2ccccc2)O1 (stereo not given) | 9.5 | 1 | 1.1 | 0.9 | -2.5
Cc1cc(NCCOCCO)n2ncc(-c3ccc(Cl)cc3)c2n1 | 29.3 | 0.7 | 1.5 | 0.7 | 27.7
N/C(Cc1cccs1)=N\OC(=O)COc1ccccc1 | 20.7 | 0.9 | 0.9 | 0.8 | 7.0
O=C(CS(=O)(=O)c1cn(Cc2ccc(Cl)cc2)c2ccccc12)N1CCCC1 | 76.5* | 0.3 | 1.6 | 0.2 | 70.2*
CC1CCCC(NC(=O)CC2Nc3ccccc3NC2=O)C1C (stereo not given) | 20.5 | 1.4 | 1 | 0.8 | -37.6
COc1cccc(N2CCN(Cc3nc(N)nc(N4CCCc5ccccc54)n3)CC2)c1 | 19.6 | 0.8 | 1.5 | 0.8 | 16.4
CCOC(=O)N1CCN(c2nc(C)c3c(n2)CC(C)CC3=O)CC1 (stereo not given) | 39.0 | 0.5 | 1.5 | 0.6 | 52.3*
Cc1cc(N=Cc2cc(Br)ccc2O)no1 | -13.6 | 1.2 | 1.1 | 1.1 | -17.1
CCn1ncc(C2=NOC(C(=O)NCCc3ccccc3)C2)c1C (stereo not given) | -0.1 | 1 | 0.7 | 1 | -4.3
CCOC(=O)c1cccc(NC(=O)c2cccnc2)c1 | 14.1 | 0.9 | 0.9 | 0.9 | 12.2
C(=N\N1CCN(Cc2cccc3ccccc23)CC1)/c1ccco1 | 50.0* | 1.3 | 1.2 | 0.5 | -26.0
N=C1C(c2ccccc2)=C(O)CN1c1ccccc1N1CCOCC1 | 8.2 | 1.1 | 1.1 | 0.9 | -9.0
Cc1cc(C)nc(SCc2nc(N)nc(-c3ccccc3O)n2)n1 | 85.1* | 0.6 | 1.3 | 0.1 | 35.8
O=C(Nc1ccc2c(c1)ncn2C1CCCCC1)c1ccco1 | 8.3 | 0.8 | 0.9 | 0.9 | 18.1
SMILES | CYP2C19 inhib | CYP2C9 act | PLAP act | CYP2C19 act | CYP2C9 inhib
O=C(Nc1ccccc1)c1ccc(NCCN2CCOCC2)c(S(=O)(=O)N2CCOCC2)c1 | 7.6 | 0.9 | 1.5 | 0.9 | 5.6
COc1ccc(Cn2cnc3c(NS(C)(=O)=O)c(C)c(C)cc32)cc1 | 65.1* | 0.7 | 1.3 | 0.3 | 28.7
COCCNC(=O)CN1CCN(Cc2cccc(Cl)c2)C1=O | 2.1 | 1 | 0.8 | 1 | 0.3
O=C(CSc1nc2ccc(Cl)cc2[nH]1)c1ccc2c(c1)OCO2 | 26.1 | 0.3 | 1.1 | 0.7 | 65.9*
CCCCN(CC)C(=O)c1n[nH]c(=O)c2ccccc12 | -25.2 | 0.7 | 1 | 1.3 | 25.8
Cc1cc(C(=O)OCC(=O)N2c3ccccc3CC2C)c(C)o1 (stereo not given) | 75.0* | 0.5 | 1.3 | 0.3 | 48.1
CCc1nnc(SCc2ccc(OC)c(Br)c2)n1N | 57.9* | 1.3 | 1 | 0.4 | -26.9
O=C(C1CC1)N1CCc2cc(S(=O)(=O)NCC3COc4ccccc4O3)ccc21 (stereo not given) | 72.1* | 0.5 | 0.9 | 0.3 | 51.7*
Nc1nc(SCC(=O)C23CC4CC(CC(C4)C2)C3)n[nH]1 | 44.8 | 0.5 | 2.1* | 0.6 | 53.1*
COc1ccc(S(=O)(=O)CCC(=O)NCCc2cccc(C)c2)cc1 | 26.8 | 0.9 | 0.8 | 0.7 | 12.0
CC(C)(C)NC(=O)Cn1c(SCC(N)=O)nc2ccccc21 | -18.2 | 1.2 | 1.2 | 1.2 | -15.8
CC(C)c1ccc(OCc2nc(-c3ccccn3)no2)c(Br)c1 | 33.6 | 0.6 | 0.9 | 0.7 | 37.1
CNC(=O)CC1C(=O)N(C)C(=S)N1NC(=O)c1ccc(Cl)cc1 (stereo not given) | 3.2 | 1 | 1.1 | 1 | -2.0
Cc1[nH]n(-c2ccccc2)c(=O)c1C1(C(F)(F)F)C(=O)N(c2ccc(F)cc2)C2=C1C(=O)CC(C)(C)C2 (stereo not given) | 26.3 | 0.2 | 1.6 | 0.7 | 77.6*
O=C(O)CCCNS(=O)(=O)c1ccc(NCc2ccccc2)c(C(=O)O)c1 | -18.9 | 1.1 | 1.3 | 1.2 | -6.8
O=C(NCc1ccccc1)C(c1ccc(F)cc1)N(Cc1ccco1)C(=O)c1ccccn1 (stereo not given) | 61.5* | 0.8 | 1.2 | 0.4 | 23.0
CCCCC(=O)Nc1ccc(C(=O)Nc2nc(CC(=O)OCC)cs2)cc1 | 22.0 | 0.3 | 0.9 | 0.8 | 68.5*
CCOc1ccc(N(CC(=O)NCc2ccccc2OC)S(C)(=O)=O)cc1 | 21.0 | 0.9 | 1.3 | 0.8 | 13.5
COc1ccc(-n2c(SCC(N)=O)nc3sc4c(c3c2=O)CCN(C)C4)cc1 | 72.9* | 0.7 | 1.2 | 0.3 | 32.7
Cc1cnc(NC(=O)C2COc3ccccc3O2)s1 (stereo not given) | 67.1* | 0.8 | 1 | 0.3 | 17.6
CCn1c(CNc2ccc(C)cc2)nnc1SCC(=O)NCc1ccccc1 | 78.0* | 0.6 | 1.6 | 0.2 | 37.4
Cc1cc(C)c(C(=O)CC2(O)C(=O)Nc3ccccc32)cc1C (stereo not given) | 91.5* | 0.7 | 0.8 | 0.1 | 27.9
O=C(CN1C(=O)c2ccccc2S1(=O)=O)N1CCN(c2ccc(F)cc2)CC1 | -3.3 | 1.1 | 0.9 | 1 | -12.2
Cc1[nH]c2ccc(-c3nnc(SCC(=O)c4ccccc4F)o3)cc2c1C | 57.2* | 0.2 | 1.2 | 0.4 | 77.7*
CCC(NC(=O)NCc1cccnc1)(C(F)(F)F)C(F)(F)F | 87.0* | 0.3 | 1 | 0.1 | 72.6*
Cc1ccccc1N1C(S)=C(C#N)C(=O)NC1c1cccs1 (stereo not given) | -3.5 | 0.8 | 1 | 1 | 19.7
COc1ccc(CNC(=O)c2cc(C3CC3)on2)cc1 | 81.4* | 0.8 | 0.9 | 0.2 | 21.0
CC(C)C(O)(C#CCN1CCCC1)c1ccccc1 (stereo not given) | 50.1* | 0.9 | 1.1 | 0.5 | 7.0
O=C(CCCn1c(SCC(=O)c2ccc(O)c(O)c2)nc2ccccc2c1=O)NCC1CCCO1 (stereo not given) | 54.9* | 0 | 0.3 | 0.5 | 96.3*

Screening results: PubChem BioAssay, Sanford-Burnham Center for Chemical Genomics
